Measurements published in PubChem BioAssay (NCI).
Compounds without any hit were thinned out: in the full panel of roughly 79,000, 15% have a hit. Cut-off read from the data, not from the text of the source: active = growth inhibition above about 70%; inactive = the rest.

Tests used:
[1] = NCI Yeast Anticancer Drug Screen. Data for the rad50 strain (AID 155);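 note: 0% = growth of vehicle-only cultures of the same strain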; details: S. cerevisiae rad50 strain growth inhibition; at 50.0 µM; stronger effect = higher value
Outline: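 Genetically altered yeast (DNA repair pathway); compound treatment; growth inhibition vs vehicle ctrl.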

[2] = NCI Yeast Anticancer Drug Screen. Data for the mec2-1 strain (AID 157); details: S. cerevisiae mec2-1 strain, at 50.0 µM, stronger effect = higher value
Outline: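 mec2-1 yeast strain, carrying an alteration in DNA damage repair or cell cycle control, was exposed to compounds; growth inhibition was measured relative to vehicle-treated controls.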

[3] = NCI Yeast Anticancer Drug Screen. Data for the sgs1 mgt1 strain (AID 161);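 note: 0% = growth of cultures given vehicle only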; details: S. cerevisiae sgs1 mgt1 strain, at 50.0 µM, stronger effect = higher value
Outline: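 Growth of a repair-deficient yeast mutant was monitored after compound treatment and expressed as inhibition relative to vehicle-treated cultures.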

[4] = NCI Yeast Anticancer Drug Screen. Data for the cln2 rad14 strain (AID 165);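 note: 0% = growth equal to vehicle treated cultures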; details: S. cerevisiae cln2 rad14 strain, at 50.0 µM, stronger effect = higher value
Outline: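 Yeast carrying cln2 and rad14 alterations (cell cycle control and DNA damage repair) were exposed to compounds. Growth inhibition was measured against vehicle-treated controls.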

[5] = NCI Yeast Anticancer Drug Screen. Data for the bub3 strain (AID 167); details: S. cerevisiae bub3 mutant strain, at 50.0 µM, stronger effect = higher value
Outline: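 Yeast carrying a defined mutation is treated with each compound, and growth is compared with that of vehicle-exposed cells to give inhibition.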

[6] = NCI Yeast Anticancer Drug Screen. Data for the mlh1 rad18 strain (AID 175); details: S. cerevisiae mlh1 rad18 strain growth inhibition; at 50.0 µM; stronger effect = higher value
Outline: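 Growth inhibition of the yeast strain was measured after compound exposure and expressed relative to vehicle-treated controls. The strain carries defined defects in DNA damage repair.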

Measured: growth inhibition

COc1ccccc1P(=S)(c1ccccc1)c1ccccc1
inactive: [1] 31% | [2] 24.3% | [3] 17.6% | [4] 38% | [5] 27.2% | [6] 24.2%

N.N.NC(CS)C(=O)[O-].NC(CS)C(=O)[O-].[Pt+4] (stereo not given)
inactive: [1] 15% | [2] -4% | [3] 3.25% | [4] -21.6% | [5] -12.8% | [6] 15.4%

C=CCOC(=O)Cc1ccccc1
inactive: [1] 20.5% | [2] -5.35% | [3] 4.9% | [4] -31.9% | [5] -39.2% | [6] -3.9%

C[N+](C)(C)CC1CCC/C1=N/O (stereo not given)
inactive: [1] 44.8% | [2] 13.4% | [3] -0.5% | [4] 9.95% | [5] 26.8% | [6] 34.9%

COc1ccc([As]=O)cc1N (stereo not given)
inactive: [1] 4.8% | [2] 18.1% | [3] 8.75% | [4] 7.25% | [5] -7.45% | [6] -10.5%

O=C(CCC1CCCCN1)Nc1ccc2c(c1)C(=O)c1ccc(NC(=O)CCN3CCCCC3)cc1C2=O (stereo not given)
inactive: [1] 6.2% | [2] 9.2% | [3] -1.9% | [4] 9.3% | [5] -12.6% | [6] 6.8%

CS(=O)(=O)NC(=NCCOS(C)(=O)=O)N[N+](=O)[O-]
inactive: [1] 9% | [2] -8.5% | [3] 19.4% | [4] -6.85% | [5] 1.9% | [6] 11.8%

O.O.[Cl][Pt+2][Cl].[NH-]CC[NH-]
inactive: [1] 23.6% | [2] 10.7% | [3] -2.15% | [4] 41.5% | [5] 16% | [6] 9.85%

OCC1CCCN2CCCCC12 (stereo not given)
inactive: [1] 1.2% | [2] 0.35% | [3] -4.2% | [4] -39.1% | [5] -20.4% | [6] 7.35%

COC(c1ccccc1)(c1ccccc1)C1C(c2ccccc2)N1C1CCCCC1 (stereo not given)
inactive: [1] 46.1% | [2] -5.3% | [3] 43.5% | [4] -1.3% | [5] -5.1% | [6] 22.8%

COC(=O)C1C(OC(=O)c2ccccc2)CC2CCC1N2C(N)=O (stereo not given)
inactive: [1] -12.6% | [2] -0.75% | [3] -8.05% | [4] -23% | [5] -15.9% | [6] 3.3%

Clc1ccc(N=c2ccc3ccccc3[oH+]2)cc1.Clc1ccc(N=c2ccc3ccccc3[oH+]2)cc1.[Co]
inactive: [1] -5.05% | [2] -25.4% | [3] 14.8% | [4] -59.2% | [5] -12.8% | [6] 15.6%

CNc1ccccc1C(=O)O
inactive: [1] -19.8% | [2] -7.3% | [3] 10.5% | [4] -9.75% | [5] -12.2% | [6] 3.15%

CCC(=O)N/N=C(\N)N[N+](=O)[O-]
inactive: [1] -16.1% | [2] -6.55% | [3] -20.5% | [4] -83.6% | [5] -3.1% | [6] -9.65%

N#CCCCCN=[N+]=[N-]
inactive: [1] -4% | [2] 27.1% | [3] -12.6% | [4] 3.25% | [5] 20.4% | [6] -8.35%

NC1CCCC[C@H]1N.N[C@@H]1CCCC[C@@H]1N.O=C(P(=O)([O-])[O-])P(=O)([O-])[O-].[Pt+4].[Pt+4]
inactive: [1] 20.2% | [2] 3.85% | [3] -13.7% | [4] 2.7% | [5] -6.6% | [6] 10.3%

CC(CO)([N+](=O)[O-])[N+](=O)[O-]
inactive: [1] 7.45% | [2] 4.75% | [3] -0.05% | [4] -0.1% | [5] 4.8% | [6] 7.35%

C/C=C\C(C)=C/C(C)C(=O)CC(O)CC1CC(=O)NC(=O)C1 (stereo not given)
inactive: [1] 11.6% | [2] -20.4% | [3] -6.9% | [4] 11.8% | [5] 7.85% | [6] 13.3%

Nc1nnc(N)n1N
inactive: [1] 15.8% | [2] -21.2% | [3] -8.15% | [4] -20.3% | [5] 1.5% | [6] -1.65%

O=C(Nc1ccc(S(=O)(=O)F)cc1)c1ccc2ccccc2c1O
inactive: [1] 9.85% | [2] 31.8% | [3] 32.5% | [4] 2.15% | [5] 27.9% | [6] 25.4%
